The list is not random: actives were taken first. Their share in the collection is about 1.4%.
PriA SSB inh: inhibitors of Klebsiella pneumoniae PriA binding to SSB C-terminal tail, primary screen, biochemical, AlphaScreen; AlphaScreen SSBct-PriA binding, biotinylated peptide; inhibition, % at 33 µM; actives 0.6% (n = 430,000); in the data active = inhibition mostly above about 37%, no sharp cut-off; inactive = mostly below about 20%;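 also: plate controls were negative control peptide for no effect and reference peptide for full effect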
PrP 5UTR inh: inhibition of PrP 5' UTR reporter expression; cell-based PrP 5' UTR mRNA reporter, plate reader; inhibition, % (concentration not given with the values); actives 0.35% (n = 340,000); AID 488862, 2010; in the data active = inhibition above about 52%; also: 0 = median of the neutral control wells
FadD28 binding: inhibitors of FadD28 bisubstrate probe binding, primary screen, biochemical, fluorescence polarization, single point. actives 0.22% (n = 360,000). inhibition, % at 12.5 µM. Mycobacterium tuberculosis FadD28 fatty-acid-AMP ligase. AID 588549, 2011; in the data active = inhibition above about 8.5%, passing the limit was not always enough
BH1578 lux ind: inducers of Vibrio cholerae quorum light production without autoinducers, primary screen, BH1578 luxS cqsA deficient, single point | V. cholerae BH1578 lux reporter, luminescence, 6 h | activation, % at 18.7 µM | actives 0.16% (n = 350,000) | AID 588436, 2011; in the data active = activation mostly above about 9.7%, no sharp cut-off
PrPC TRFRET: inhibitors of human cell surface prion protein PrPC, primary screen, cell-based, TR-FRET. Major prion protein (Homo sapiens), P04156. TR-FRET read-out. inhibition, % at 13.8 µM. actives 0.43% (n = 370,000); in the data active = inhibition above about 24%; also: 0% = median of the test wells and 100% = reference compound wells
* marks the source's active call; other numbers are inactive results; i = inactive; · = no result shown; + = active, no number.

SMILES	PriA SSB inh	PrP 5UTR inh	FadD28 binding	BH1578 lux ind	PrPC TRFRET
Cc1cccc(NC(=O)CN2C(=O)N/C(=C/c3cc(C)n(-c4ccncc4)c3C)C2=O)c1	0	-30	11*	-4	-15
Cc1ccc(OCc2nc(C#N)c(N3CCN(c4ccccc4)CC3)o2)cc1	74*	·	·	·	·
O=C(CSc1n[nH]c(-c2ccccn2)n1)Nc1ccc(Cl)cc1	-24	9	0	0	9
CC(=O)c1cccc(NC(=O)CSc2cccc3cccnc23)c1	116*	·	·	·	·
NC(=O)c1cc2ccccc2oc1=NNC(=O)c1cccc(F)c1	-9	·	·	·	·
O=C(NC1CCCCC1)C(=O)c1c(-c2ccccc2)[nH]c2ccccc12	-4	-15	-2	+	5
CCc1noc(C)c1C(=O)Nc1cc(S(=O)(=O)N2CCCCC2)ccc1N(C)C	-3	-19	-1	-1	1
O=C(Nc1ccc(Nc2ccc(-n3cccn3)nn2)cc1)Nc1cccc(F)c1	36*	·	·	·	·
Cc1cccc(C(=O)Nc2nc(-c3ccccn3)cs2)c1[N+](=O)[O-]	97*	·	·	·	·
COc1ccc(NC(=O)C(C)Oc2ccc(C(C)=NO)cc2)cc1 (stereo unspecified)	-12	·	·	·	·
O=C(CSc1nccn1-c1ccc([N+](=O)[O-])cc1)Nc1nccs1	-1	·	·	·	·
COc1ccc(-c2nnc3sc(-c4ccccn4)nn23)cc1	56*	·	·	·	·
O=S(=O)(c1cc(F)cc(F)c1)N1CCN(c2ccc(-n3cncn3)nn2)CC1	-42	·	·	·	·
CC(=NNC(=O)C1COc2ccccc2O1)c1ccccn1 (stereo unspecified)	61*	·	·	·	·
Cc1cc(C)cc(NC(=O)CS(=O)(=O)c2cn(CC(=O)N3CCCC3)c3ccccc23)c1	50*	·	·	·	·
CCCN1CCCc2cc(CCNC(=O)OC)ccc21	64*	·	·	·	·
Cc1cccc(NC(=O)CN2C(=O)N/C(=C/c3cc(C)n(C)c3C)C2=O)c1	5	-10	0	-1	-2
COC(=O)CC(=O)C(C(=O)OC)C(c1ccc(C)cc1)C(C(=O)CC(=O)OC)C(=O)OC (stereo unspecified)	-20	·	·	·	·
COC(=O)COc1ccc(Cl)cc1C1Nc2ccccc2C(=O)N1c1ccc(OC)cc1 (stereo unspecified)	-13	-12	23*	-1	-7
COc1ccc(-n2ncc3c(N4CCC(C)CC4)ncnc32)cc1	-11	-7	-4	·	4
COc1cc(OC)cc(C(=O)NCCc2ccc3c(c2)CCCN3C)c1	59*	·	·	·	·
CN(C)c1ncc(NC(=O)Nc2cccc(C(F)(F)F)c2)cn1	-2	·	·	·	·
Cc1ccccc1Cn1nnc(C(=O)Nc2cc(F)ccc2F)c1N	-15	·	·	·	·
O=[N+]([O-])c1nn(-c2ccc3c(c2)OCCO3)n(O)c1=NC1CCCCCC1	55*	·	0	i	3
CCC(=O)NCc1ccc2c(c1)cc(C)n2C	-6	·	·	·	·
SMILES	PriA SSB inh	PrP 5UTR inh	FadD28 binding	BH1578 lux ind	PrPC TRFRET
COc1ccc(NC(=S)Nc2cccc3ccccc23)cc1OC	43*	-22	-2	-1	2
COc1ccc(CCNC(=O)Cn2cnc(-c3ccc(F)cc3)cc2=O)cc1	-5	·	·	·	·
O=C(NCC(c1cccs1)N1CCc2ccccc21)c1ccc2c(c1)OCO2 (stereo unspecified)	39*	·	·	·	·
O=C(NCCCn1ccnc1)Nc1cc(Cl)cc(Cl)c1	57*	·	·	·	·
COc1cccc(C=NNc2ncc(C(F)(F)F)cc2Cl)c1O	5	·	·	·	·
COc1cccc(-c2ccc(=O)n(CCCC(=O)NCc3ccccc3Cl)n2)c1	39*	·	·	·	·
O=S(=O)(c1ccc(Cl)cc1)c1nc(-c2cccs2)oc1N1CCOCC1	44*	·	·	·	·
CCOc1ccc(CNC(=O)CCc2nc3sc4c(c3c(=O)[nH]2)CCCC4)cc1OCC	-12	·	·	·	·
COc1ccccc1N(CCC#N)C(=O)CSc1nc(-c2ccccc2)cn1N	8	-6	-1	29*	-2
O=S(=O)(NCC(c1cccs1)S(=O)(=O)c1ccc(F)cc1)c1ccc(Cl)cc1 (stereo unspecified)	8	·	·	·	·
CCCCCCCCCCCCC/C=C/[C@@H](O)[C@@H](N)CO	-14	-26	33*	1	-5
O=C(O)c1ccc2c(c1)C1C=CCC1C(c1cc3c(cc1Br)OCO3)N2 (stereo unspecified)	-8	-21	5	-1	1
C=C1C(=O)OC2CC(C)C3C=CC(=O)C3(C)C(O)C12 (stereo unspecified)	-9	26	1	i	·
C1=C(c2ccccc2)SC(c2ccccc2)=CC1=C1C=C(c2ccccc2)SC(c2ccccc2)=C1	-3	·	·	·	·
CCOC(=O)Nc1cc2c(cc1C(C)=O)OCO2	-16	-17	0	-6	5
c1ccc(-c2nn3c(-c4ccncc4)nnc3s2)nc1	59*	·	·	·	·
O=C(CSC1=Nc2cccnc2Nc2ccccc21)Nc1cc(Cl)ccc1Cl	30	·	·	·	·
CC(C)OC(=O)CSc1ccc([N+](=O)[O-])cc1[N+](=O)[O-]	59*	·	·	·	·
COc1ccc2[nH]c3c(N4CC(C)OC(C)C4)ncnc3c2c1 (stereo unspecified)	-16	·	·	·	6
O=C(COC(=O)c1ccc(O)cc1)NC1CCCCCCC1	·	·	0	i	8
CC1=C(C#N)c2nc(N)c(C#N)c(C)c2/C1=C\c1ccc(OCC(=O)O)c(Cl)c1	14	-9	14*	-1	-2
O=C(NCC(O)Cn1ccccc1=O)C1(c2cccs2)CCCC1 (stereo unspecified)	-1	·	·	·	·
COc1cc([N+](=O)[O-])ccc1NC(=O)CSc1cccc2cccnc12	-11	·	·	·	·
S=c1[nH]ncn2c1cc1oc3ccccc3c12	2	-22	-3	1	97*
CCOc1ccc(NC=CC(=O)c2ccccc2)c([N+](=O)[O-])c1	43*	·	·	·	·
SMILES	PriA SSB inh	PrP 5UTR inh	FadD28 binding	BH1578 lux ind	PrPC TRFRET
COc1ccc(Cl)cc1NC(=O)COC(C)=O	-10	-12	-1	-1	4
Cc1ccc(CCC(=O)Nc2ncc(Cc3cccc(C(F)(F)F)c3)s2)o1	-20	·	·	·	·
CCOC(=O)CSc1nc(N)c(C#N)c(-c2ccc(OCC)cc2)c1C#N	-4	-7	-1	i	-3
O=C(Nc1nnc(-c2cccnc2)o1)c1cc(Cl)cc(Cl)c1	-9	·	·	·	·
Nn1c(SC/C=C/c2ccccc2)nnc1-c1ccccn1	90*	-33	-4	0	2
C=C1C(=O)OC2CC1C(O)CC(C)=CCCC(C)=CC(O)CC2C (stereo unspecified)	·	-50	-10	6	33*
O=C(Nc1nnc(C2CCCO2)o1)c1cccc(Oc2ccccc2)c1 (stereo unspecified)	74*	·	·	·	·
